From ChEMBL document CHEMBL3988442, “University of Dundee, Small-Polar-MMV Screening Library” (2021) come the findings set out here.

The campaign covered roughly 69,000 compounds. About 1,000 (1.4%) showed an effect of 50% or more. For the sample, strong results were picked, then their nearest neighbours and some compounds at random.

This assay has as its system Leishmania donovani. Nature of the assay: Leishmania intramacrophage assay. It counts as functional, organism-based. Details: scale not given: in the data most compounds retested in dose-response had high values.

In the case of `O=C(O)C(F)(F)F.O=C1COC2(CCN(S(=O)(=O)C3CC3)CC2)CN1c1cccnc1`, the “Percent Effect” value (30.3 µM, […]) is -7.696%.

On to `COc1ccc(C)nc1NC(=O)Cc1c(C)nn(C)c1C`, for which, for the setting “30.3 µM, […]”, the “Percent Effect” value is 1.753%.

Regarding `CC(C)NC(=O)c1ccc2nnc(C3CCN(S(C)(=O)=O)C3)n2c1` (centres undefined), for the setting “30.3 µM, […]”, the “Percent Effect” value worked out at 33.79%.

On to `CC(Cn1cncn1)NC(=O)N1CC2(CCCC2)c2ccccc21` (centres undefined), for which the “Percent Effect” value (30.3 µM, […]) is 3.028%.

With `COc1ccc(C2CCCN2C(=O)NCCNc2ccccn2)cc1` (centres undefined), the “Percent Effect” value (30.3 µM, […]) worked out at 69.63%.

Turning to `COc1ccc(C2CCCN2C(=O)NCCNc2ncccn2)cc1` (centres undefined), the “Percent Effect” value (30 µM, 30.03 µM) worked out at 9.2%.

Consider `COc1ccc(C2CCCN2C(=O)NCCCn2cccn2)cc1` (centres undefined), for which the “Percent Effect” value (30.3 µM, […]) is listed as 9.048%.

As for `CC(=O)c1cccc(-n2nc(C(C)=O)c(C(C)=O)c2C)c1`, the “Percent Effect” value (30.3 µM, […]) was -0.2536%.

Turning to `COC[C@@]12CC[C@@H](N3CCOCC3)C[C@H]1CCN(c1ncccc1Cl)C2`, the “Percent Effect” value (30 µM, 30.03 µM) is 52.08%.

With `COC[C@@]12CC[C@@H](N3CCOCC3)C[C@H]1CCN(c1ncccc1C)C2`, where the note is “30.3 µM, […]”, the “Percent Effect” value is listed as 25.83%.

Take `COC[C@@]12CC[C@@H](N3CCOCC3)C[C@H]1CCN(c1ncccc1F)C2`: the “Percent Effect” value (30.3 µM, […]) is 25.63%.

Turning to `CC(c1nccs1)N(C)C(=O)c1cc(CN(C)Cc2ccccc2)on1` (centres undefined), the “Percent Effect” value (30.3 µM, […]) was 13.49%.

As to `Cc1cnn(CC2CCCN2C(=O)c2cc(Cl)ccc2F)c1` (centres undefined), where the note is “30 µM, 30.03 µM”, the “Percent Effect” value is -5.128%.

`Nc1ncc2c(n1)CN(C1CCCC1)C2=O`: under “30 µM, 30.03 µM”, the “Percent Effect” value came to 22.17%.

For `CN1CCC(N2Cc3nc(N)ncc3C2=O)CC1`, the “Percent Effect” value (30.3 µM, […]) is 54.63%.

As to `CC1CCC(N2Cc3nc(N)ncc3C2=O)CC1` (centres undefined), the “Percent Effect” value (30.3 µM, […]) is reported as -33.84%.

Take `CCC1=NN2C(=N)/C(=C\c3cccn3-c3ccc(Cl)cc3)C(=O)N=C2S1`: for the setting “30.3 µM, […]”, the “Percent Effect” value is on record as -2.316%.

Consider `CCN1C(=O)CC[C@@H]2[C@H]1CCN2S(=O)(=O)Cc1ccc(C)cc1`, for which the “Percent Effect” value (30.3 µM, […]) is reported as 17.88%.

As for `Cl.Fc1ccccc1Cn1c(C2CCNCC2)cc2cccnc21`, the “Percent Effect” value (30.3 µM, […]) amounted to 43.21%.

In the case of `Cl.Fc1cccc(F)c1Cn1c(C2CCNCC2)cc2cccnc21`, the “Percent Effect” value (30.3 µM, […]) came to 57.89%.

For `Cl.Fc1cccc(F)c1Cn1c(C2CCCNC2)cc2cccnc21` (centres undefined), the “Percent Effect” value (30.3 µM, […]) is -15.48%.

With `Cc1nc(Nc2ncccn2)cc(C2CCN(CC(C)C)C2)n1` (centres undefined), the “Percent Effect” value (30.3 µM, […]) is 2.022%.

On to `CN1CSC[C@H]1C(=O)N1CCN(Cc2cccc(F)c2)CC1`, for which the “Percent Effect” value (30.3 µM, […]) worked out at 4.358%.

Regarding `CN(Cc1nc(CC2CC2)no1)CC1COc2ccccc2O1` (centres undefined), the “Percent Effect” value (30.3 µM, […]) was -8.353%.

Turning to `CCN1CC(CN(C)c2cc(C)nc(N)n2)Oc2ccccc21` (centres undefined), the “Percent Effect” value (30.3 µM, […]) turned out to be 84.12%.

Consider `COc1ccccc1OCCCN(C)c1cc(C)nc(N)n1`, for which the “Percent Effect” value (30.3 µM, […]) amounted to 16.27%.

On to `Cc1cc(N(C)CCCn2cccn2)nc(N)n1`, for which the “Percent Effect” value (30.3 µM, […]) is given as 27.03%.

Consider `CN(CC1COc2ccccc2O1)C(=O)C1=NN(C)C(=O)CC1` (centres undefined), for which, for the setting “30.3 µM, […]”, the “Percent Effect” value is 18.48%.

Turning to `Cc1cc(N(C)CC2COc3ccccc3O2)nc(N)n1` (centres undefined), for the setting “30.3 µM, […]”, the “Percent Effect” value stood at 51.06%.

On to `Cc1cc(N(C)CC2COc3ccccc3O2)nc(C)n1` (centres undefined), for which, where the note is “30.3 µM, […]”, the “Percent Effect” value worked out at 59.02%.

Regarding `Cc1csc(CN2CC(CO)Oc3ccccc32)n1` (centres undefined), under “30.3 µM, […]”, the “Percent Effect” value is recorded as -4.409%.

In the case of `CN(Cc1nnnn1C1CC1)CC1COc2ccccc2O1` (centres undefined), the “Percent Effect” value (30.3 µM, […]) was found to be 4.21%.

As for `COc1ccccc1CNC(=O)N1CCCC(NS(C)(=O)=O)C1` (centres undefined), under “30 µM, 30.03 µM”, the “Percent Effect” value is reported as -10.5%.

With `Br.O=C(O)c1csc(NCCc2ccccc2)n1`, the “Percent Effect” value (30.3 µM, […]) was -6.16%.

`CC(C)n1cnnc1CNC(=O)c1cnn(-c2ccccc2)c1`: the “Percent Effect” value (30.3 µM, […]) turned out to be 5.112%.

Turning to `Cc1nn(C)c(C)c1NC(=O)CN1CCOC(CN(C)C)C1` (centres undefined), for the setting “30.3 µM, […]”, the “Percent Effect” value is 51.92%.

Consider `Cc1nn(C)c(C)c1NC(=O)CN1CCOC(Cn2cccn2)C1` (centres undefined), for which the “Percent Effect” value (30.3 µM, […]) is reported as 7.584%.

As to `Cc1cc(NC(=O)CN2CCOC(CN(C)C)C2)n(C)n1` (centres undefined), the “Percent Effect” value (30.3 µM, […]) was determined as 9.756%.

Consider `CCC[C@@H]1CN(c2cncc(C(=O)N3CCOCC3)n2)C[C@H]1N(C)C`, for which the “Percent Effect” value (30.3 µM, […]) amounted to 5.453%.

In the case of `FC(F)(F)CCc1ccnc(N2CCN(CCc3ccncc3)CC2)n1`, the “Percent Effect” value (30.3 µM, […]) is -20.06%.

`NC(=O)c1cccc(CCNCc2cnc(-c3cccs3)s2)c1`: the “Percent Effect” value (30.3 µM, […]) was found to be 8.667%.

Turning to `Cc1nn(C)c2ncnc(N3CCC(O)(CN4CCCC4)CC3)c12`, the “Percent Effect” value (30.3 µM, […]) came out at 8.338%.

As to `CC(=O)c1cn(CCC(=O)N[C@H](C(=O)O)C(C)C)c2ccccc12`, the “Percent Effect” value (30 µM, 30.03 µM) came to 8.027%.

As for `CC[C@@H](C)[C@H](NC(=O)CCn1cc(C(C)=O)c2ccccc21)C(=O)O`, under “30.3 µM, […]”, the “Percent Effect” value amounted to 56.09%.

`CC(=O)c1cn(CCC(=O)N[C@@H](CC(C)C)C(=O)O)c2ccccc12`: under “30.3 µM, […]”, the “Percent Effect” value was 32.27%.

Regarding `CCC1=N[C@@]2(CC[C@@H]3CN(CC4CC4)C[C@@H]32)C(=O)N1C.O=C(O)C(F)(F)F`, where the note is “30 µM, 30.03 µM”, the “Percent Effect” value is recorded as 21.68%.

As for `CN1CCCC(N(C)S(=O)(=O)c2cccc3ncccc23)C1` (centres undefined), the “Percent Effect” value (30.3 µM, […]) is listed as 59.16%.

In the case of `Cc1ccc2cccc(S(=O)(=O)N(C)C3CCCN(C)C3)c2n1` (centres undefined), where the note is “30.3 µM, […]”, the “Percent Effect” value is on record as 25.11%.

For `CN(C1CCCN(c2ccccn2)C1)S(C)(=O)=O` (centres undefined), for the setting “30.3 µM, […]”, the “Percent Effect” value amounted to 25.41%.
